Most compounds without a hit are left out; they make up all but 3.7% or so of the library.
FH mod: Identification of activators of human fumarate hydratase by quantitative high-throughput screening; Fumarate hydratase, mitochondrial (Homo sapiens), P07954; FH coupled MDH/diaphorase resazurin fluorescence, 15 min; Potency, µM (top dose mostly 79.9 µM), without a hit: top-dose activity change, negative = inhibition, most hits filed as inhibitors; 54,000 compounds, 0.22% hits; further: potency means the concentration at half of the fitted maximal effect; on the % scale 0 is the no-effect control and ±100 the full control effect; the screen sought activators but most active calls are inhibition curves; nearly all actives have a fitted effect of over 45% in size
HTT-AS act: activates huntingtin-antisense promoter activity; HEK293 HTT-AS promoter firefly luciferase reporter, 24 h; response scale: percent change from vehicle, -100% = no light; 48,000 compounds, 0.24% hits; Potency, µM (doses to about 57.5 µM), inactives show at the highest dose activity change, positive = activation, usual class: activators; further: potency means the concentration at half of the fitted maximal effect; nearly all actives have a fitted effect of over 55% in size
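HEK293 cells carrying firefly luciferase reporters were seeded at 2,500 per well in Opti-MEM and cultured for 24 h. They were then treated with compounds at up to 57.5 uM final for 24 h at 37 degrees C before Dual-Glo luminescence readout.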
DRV1 agonist: agonists of human resolvin D1 receptor DRV1 (GPR32). O75388. CHO-K1 GPR32 beta-arrestin PathHunter luminescence, 90 min; zero percent set by DMSO-only wells. activation, % at 76.9 µM. 48,000 compounds, 2.5% hits;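 active means activation of at least 60% and not above a set upper limit, about 1 call in 100 departs from these limits; inconclusive means activation of 40% to 60%, or above that upper limit; inactive means activation under 40%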; further: 0% is about no effect
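Agonism was scored as beta-arrestin recruitment to ProLink-fused GPR32 in stably transfected CHO-K1 cells, giving a chemiluminescent beta-Gal signal; compounds were incubated 90 min at 37 °C.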
HTT prom inh: inhibitors of huntingtin promoter activity; AID 1508623; Potency, µM (titrated, usually from 57.5 µM), without a hit: at the highest dose activity change, negative = inhibition, hits mostly inhibitors; HEK293 HTT promoter firefly luciferase reporter, 24 h; 48,000 compounds, 0.93% hits; further: potency means the concentration at half of the fitted maximal effect; nearly all actives have a fitted effect of over 50% in size
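Firefly luciferase readout (Dual-Glo, 10 min RT) after 24 h, 37 °C compound exposure (final up to 57.5 uM) of HEK293 reporter cells cultured 24 h beforehand; PTC124 at 50 uM final as control inhibitor; activity scaled vehicle 0%, zero RLU -100%.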
GALC G270D up: raises human GALC G270D mutant activity in cells; 145M-Twi-hGALC-G270D cells (Twitcher mouse brain line with human GALC G270D), HMU-beta-Gal fluorescence, 48 h; P54803; 45,000 compounds, 0.1% hits; Potency, µM (doses to about 57.5 µM), most hits filed as activators; further: potency means the concentration at half of the fitted maximal effect; 0% is about no effect; nearly all actives have a fitted effect of over 65% in size
Target sequence (P54803 whole entry G286D): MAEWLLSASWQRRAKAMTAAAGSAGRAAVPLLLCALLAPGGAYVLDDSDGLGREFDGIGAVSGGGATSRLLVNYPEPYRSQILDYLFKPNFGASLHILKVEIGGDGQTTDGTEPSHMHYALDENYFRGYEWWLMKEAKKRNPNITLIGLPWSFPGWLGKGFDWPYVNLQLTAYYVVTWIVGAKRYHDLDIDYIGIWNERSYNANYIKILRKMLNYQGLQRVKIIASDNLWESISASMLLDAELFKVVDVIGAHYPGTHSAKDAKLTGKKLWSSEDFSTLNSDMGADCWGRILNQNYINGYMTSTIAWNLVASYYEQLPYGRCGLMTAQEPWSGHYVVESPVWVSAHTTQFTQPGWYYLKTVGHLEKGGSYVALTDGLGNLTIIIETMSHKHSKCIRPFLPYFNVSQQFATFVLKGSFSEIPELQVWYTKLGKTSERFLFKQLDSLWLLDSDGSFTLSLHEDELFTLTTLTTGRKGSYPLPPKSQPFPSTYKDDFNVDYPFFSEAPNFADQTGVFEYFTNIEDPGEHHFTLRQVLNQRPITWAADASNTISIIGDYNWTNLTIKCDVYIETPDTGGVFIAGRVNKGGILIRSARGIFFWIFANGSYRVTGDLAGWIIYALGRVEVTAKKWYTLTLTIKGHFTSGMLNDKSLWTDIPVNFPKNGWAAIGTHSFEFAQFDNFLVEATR
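Live 145M-Twi cells (Twitcher mouse brain-derived, GALC-null) stably expressing human GALC-G270D, with a wild-type GALC line, were compound-treated. Residual GALC activity was then read as fluorescence from 0.1 mM final HMU-β-gal at pH 5.2; higher signal means activation.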
B2AR arrestin ag: agonists recruiting beta-arrestin to human beta2-adrenergic receptor. P07550. HTLA Tango cells, beta-arrestin recruitment, luciferase luminescence, 18 h. Potency, µM (titrated, usually from 46.1 µM), most hits filed as activators. 44,000 tested, under 10 active. AID 1347077;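 further: potency means the concentration at half of the fitted maximal effect; 0% = DMSO and full agonism = EC100 isoproterenol or metaproterenol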
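Receptor–beta-arrestin recruitment read by tTA-responsive luciferase: compound titrations (up to 46 µM) incubated 18 h with Tango cells, then luminescent substrate 15 min at room temperature. Concentration-response fits classified by r2, efficacy and activity.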
An asterisk follows results filed as active; i = inactive; ? = inconclusive; / = no result given; ! = not active in a repeat; [ ] = another dose, or the depositor's remark. Unless noted, the call rests on the fitted dose curve; in most records, active means well fitted curve in the direction sought with a large enough effect; inconclusive means small, poorly fitted or top-dose-only effect, or another doubt; inactive means no such curve, though single readings can be large; an effect the other way counts as inactive or inconclusive.

SMILES | FH mod | HTT-AS act | DRV1 agonist | HTT prom inh | GALC G270D up | B2AR arrestin ag
Cn1c(SCC(=O)c2ccc(F)cc2)nnc1-c1ccccc1Br | 0.1% | -15.2% | ? | -39.6% | i | i
COC(=O)[C@H](c1ccccc1Cl)N1CCC2SC(=O)C=C2C1 (stereo partly specified) | -0.1% | / | / | / | / | /
COC(=O)c1c(SC)nc2ccccc2c1OCc1cccc(C)c1 | -13.2% | -4.7% | -28.4 | -16.4% | i | i
CC(C)c1nnc(NC(=O)c2nc(SCc3ccc(F)cc3)ncc2Cl)s1 | -4.8% | 3.6% | 109.1* | -20.6% | i | i
COc1ccc(Cn2ccc3nc(C)c(C(=O)NCc4ccc(C)cc4)cc3c2=O)cc1 | 1.8% | -19.3% | 40.8 | ? | i | i
O=C(COc1ccccc1Cl)Nc1ccc2oc(-c3ccccc3F)nc2c1 | -0.4% | ? | -7.6 | 14.0% | i | i
CNC(=O)c1ccccc1Nc1nc(Nc2ccc3c(c2OC)CCCC(N2CCN(CCO)CC2)C3)ncc1Cl (stereo unspecified) | 1.8% | / | / | / | / | /
Cc1c(-c2cccc(NC(=O)c3ccc(F)c(F)c3)c2)nc2ncccn12 | -6.8% | -11.1% | 64.1* | -2.2% | i | i
Cn1nc(-c2ccc(OCC(=O)Nc3ccccc3)cc2)c2ccccc2c1=O | -11.7% | -25.0% | 13.4 | ? | i | i
Cc1ccc(-n2ccnc(NCCc3ccc(S(N)(=O)=O)cc3)c2=O)cc1C | 7.5% | -24.9% | 95.2* | ? | i | i
Cc1ccc2c(c1)c(=O)c1ccccc1n2CCCC(=O)Nc1ccc(C)c(C)c1 | -16.0% | -46.5% | -1.7 | ? | 39.8µM* | i
O=C(CSc1ncc(CO)n1Cc1ccccc1)Nc1nc2ccccc2s1 | -1.8% | -41.3% | 60.3* | ? | i | i
COc1ccc(-n2ccnc(NCc3ccc(C)cc3)c2=O)cc1OC | -29.5% | -13.0% | 64.8* | -29.3% | i | i
CCOCCCNC(=O)c1c[nH]c2ccc(S(=O)(=O)Nc3cccc(Cl)c3C)cc2c1=O | -24.4% | -27.1% | 64.9* | -22.5% | i | i
CCS(=O)(=O)c1cccc(C(=O)N2CCN(c3nc4c(C)ccc(Cl)c4s3)CC2)c1 | -26.0% | -47.9% | -0.1 | 11.2µM* | i | i
C#C[C@]1(O)CC[C@H]2[C@@H]3[C@H](C)CC4=C(CCC(=O)C4)[C@H]3CC[C@@]21C | -1.4%[53.3 µM] | -20.1% | 98.6* | 0.2% | i | /
Cc1cn([C@H]2C[C@H](O)[C@@H](CO)O2)c(=O)nc1N | 0.1% | / | / | / | / | /
CCOCC(=O)Nc1ccc(-c2cn3c(C)csc3n2)cc1 | 0.0% | -80.2% | 6.6 | 1.26µM* | i | i
COc1c(C(CC(C)C)OC(C)=O)ccc(Oc2c(O)cc(C)cc2/C=C/C(C)=O)c1C(=O)O (stereo unspecified) | -14.7%[53.3 µM] | / | / | / | / | /
C=C1CCC2C(C)(C(=O)O)CCCC2(C)C1CC/C(=C\CO)CO (stereo unspecified) | 0.5%[53.3 µM] | / | / | / | / | /
COc1cccc(N2CCN(C(=O)c3ccc(NC(=O)c4nsc5ccccc45)cc3)CC2)c1 | -21.1% | -70.5% | -15.9 | 14.1µM* | i | i
c1ccc(Cn2c(-c3ccc(OCC(C4CCNCC4)n4c(-c5ccccc5)nc5ccccc54)cc3)nc3ccccc32)cc1 (stereo unspecified) | 4.8% | / | / | / | / | /
C=C(C=O)[C@]1(O)C[C@@]2(C)C(=CC1=O)C=C[C@H](OC(=O)/C=C/C=C/[C@H](C)CC)[C@@H]2C | -1.2%[53.3 µM] | / | / | / | / | /
COc1ccc(NC(=O)CCCN2C(=O)C(c3ccccc3)Oc3cccnc32)cc1OC (stereo unspecified) | -5.7% | -35.7% | 76.2* | ? | i | i
Fc1ccc(CN2CCc3nc(N4CCN(c5ccccc5F)CC4)ncc3C2)c(F)c1 | -1.2% | -27.6% | -20.3 | -47.5% | i | i
SMILES | FH mod | HTT-AS act | DRV1 agonist | HTT prom inh | GALC G270D up | B2AR arrestin ag
CC(C)(C)c1ccc(-c2nc3c(N4CCN(Cc5ccc6nccnc6c5)CC4)cccc3[nH]2)cc1 | -17.5% | / | / | / | / | /
CCOC(=O)c1cccc(NC(=O)c2cc3cc4ccc(C)cc4nc3s2)c1 | 8.1% | 5.3% | 0.7 | 9.4% | i | i
CC(C)c1ccc(NC(=O)c2cc(S(=O)(=O)NC3CCCCC3)ccc2F)cc1 | ? | -21.5% | -12.2 | ? | i | i
Cc1noc(-c2ccc(-c3ccc(CC(=O)O)cc3)cc2)c1NC(=O)O[C@H](C)c1ccccc1Cl | -18.8% | / | / | / | / | /
Cc1ccc(NC(=O)Cn2c(=O)ccc3cc(S(=O)(=O)N4CCC(C)CC4)ccc32)cc1C | 2.7% | -37.3% | 70.0* | ? | i | i
COc1ccc(CNC(=O)C(=O)NCC(c2cccnc2)N2CCN(c3ccccc3)CC2)cc1 (stereo unspecified) | -4.6% | -36.2% | -1.7 | 12.6µM* | i | i
O=C(Cn1nc(N2CCN(c3ccccc3)CC2)ccc1=O)NCc1cccc(Cl)c1 | -1.2% | -27.3% | 120.5* | -4.3% | i | i
CC(Sc1nc2c(c(=O)[nH]1)CCCC2)C(=O)Nc1cc(C(F)(F)F)ccc1Cl (stereo unspecified) | ? | -7.0% | 24.9 | -11.9% | i | i
COc1c(Nc2ncc(Cl)c(N[C@H]3[C@H](C(N)=O)[C@@H]4C=C[C@@H]3C4)n2)ccc2c1CCC(N1CCOCC1)CC2 (stereo partly specified) | -20.5% | / | / | / | / | /
C=CC(=O)N1CCCC(n2nc(-c3ccc(Oc4ccccc4)cc3)c3c(N)ncnc32)C1 (stereo unspecified) | -4.8% | / | / | / | / | /
CC(=O)c1c(C)cccc1O[C@@H]1O[C@H](CO)[C@@H](O)[C@H](O)[C@H]1O | -3.2%[53.3 µM] | / | / | / | / | /
CC1(C)CCC2(C(=O)OC3OCC(O)C(O)C3O)CCC3(C)C(=CCC4C5(C)CC(O)C(OC6OC(COC7OCC(O)C(O)C7O)C(O)C(O)C6O)C(C)(C)C5CCC43C)C2C1 (stereo unspecified) | -1.3%[20.6 µM] | / | / | / | / | /
CC(C)c1ccc(NC(=O)c2ccc(F)c(S(=O)(=O)N3CCc4ccccc4C3)c2)cc1 | -17.8% | -25.5% | -3.1 | 11.2µM* | i | i
CCc1ccc(NC(=O)c2ccc(CNS(=O)(=O)c3ccc4c(c3)C(C)(C)C(=O)N4C)cc2)cc1 | 4.0% | -15.7% | -5.1 | ? | i | i

Assay outcomes (PubChem)
